The values below come from ChEMBL document CHEMBL1961873, “Compounds: GSK PKIS; Assays: Nanosyn kinase panel” (2012).

The target in assay [1] is T1, Serine/threonine-protein kinase TBK1 (Homo sapiens) (UniProt Q9UHD2).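 Further: values are mean inhibition of TBK1, screened as part of the GSK published kinase inhibitor set.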
T1 sequence (whole entry): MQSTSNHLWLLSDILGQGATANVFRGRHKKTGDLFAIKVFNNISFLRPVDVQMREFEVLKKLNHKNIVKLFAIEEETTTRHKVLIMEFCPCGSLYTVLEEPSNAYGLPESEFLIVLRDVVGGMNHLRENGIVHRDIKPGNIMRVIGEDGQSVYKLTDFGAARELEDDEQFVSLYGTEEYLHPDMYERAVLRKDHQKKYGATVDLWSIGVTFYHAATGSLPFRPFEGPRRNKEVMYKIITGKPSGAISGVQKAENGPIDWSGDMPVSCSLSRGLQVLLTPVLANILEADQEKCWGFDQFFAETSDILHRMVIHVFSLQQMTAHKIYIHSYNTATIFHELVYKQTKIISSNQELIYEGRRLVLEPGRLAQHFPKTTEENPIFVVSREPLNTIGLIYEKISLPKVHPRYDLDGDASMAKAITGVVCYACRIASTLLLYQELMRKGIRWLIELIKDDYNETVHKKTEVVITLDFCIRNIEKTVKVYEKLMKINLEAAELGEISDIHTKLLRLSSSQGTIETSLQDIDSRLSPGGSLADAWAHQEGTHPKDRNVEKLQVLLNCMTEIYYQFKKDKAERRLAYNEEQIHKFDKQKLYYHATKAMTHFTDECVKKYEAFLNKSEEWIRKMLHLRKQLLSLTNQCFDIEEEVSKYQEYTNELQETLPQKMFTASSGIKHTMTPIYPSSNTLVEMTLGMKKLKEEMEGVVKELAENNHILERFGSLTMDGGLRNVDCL
To be noted: at 1 µM.

For assay [2], the target named is T2, Testis-specific serine/threonine-protein kinase 1 (Homo sapiens) (UniProt Q9BXA7).
T2 sequence (whole entry): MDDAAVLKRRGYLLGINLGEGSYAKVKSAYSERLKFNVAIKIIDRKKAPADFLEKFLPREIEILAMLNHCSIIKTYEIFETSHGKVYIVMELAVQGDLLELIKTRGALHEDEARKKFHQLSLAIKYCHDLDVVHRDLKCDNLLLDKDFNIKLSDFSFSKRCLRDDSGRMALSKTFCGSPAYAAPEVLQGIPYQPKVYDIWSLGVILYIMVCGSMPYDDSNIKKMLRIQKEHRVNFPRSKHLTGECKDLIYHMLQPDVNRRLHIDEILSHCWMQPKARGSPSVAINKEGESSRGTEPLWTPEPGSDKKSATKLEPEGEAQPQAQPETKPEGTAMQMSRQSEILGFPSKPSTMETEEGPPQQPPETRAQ
To be noted: at 0.1 µM.

The target of assay [3] is T2, Testis-specific serine/threonine-protein kinase 1 (Homo sapiens). To be noted: at 1 µM.
For assay [4], the target named is T3, Testis-specific serine/threonine-protein kinase 2 (Homo sapiens) (UniProt Q96PF2).
T3 sequence (whole entry): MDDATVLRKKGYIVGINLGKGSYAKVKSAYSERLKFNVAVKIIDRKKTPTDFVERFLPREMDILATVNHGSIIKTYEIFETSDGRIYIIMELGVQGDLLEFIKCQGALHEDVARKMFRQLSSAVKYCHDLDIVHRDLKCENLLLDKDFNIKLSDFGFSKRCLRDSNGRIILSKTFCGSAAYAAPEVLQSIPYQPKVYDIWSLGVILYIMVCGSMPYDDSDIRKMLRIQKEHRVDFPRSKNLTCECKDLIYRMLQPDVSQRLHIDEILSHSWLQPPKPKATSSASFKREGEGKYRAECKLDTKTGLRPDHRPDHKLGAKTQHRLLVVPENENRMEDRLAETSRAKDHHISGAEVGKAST
The note with it: at 0.1 µM.

In assay [5] the target is T3, Testis-specific serine/threonine-protein kinase 2 (Homo sapiens). To be noted: at 1 µM.
Assay [6] deals with Casein kinase I isoform alpha (Homo sapiens) (UniProt P48729). To be noted: at 0.1 µM.
Sequence of Casein kinase I isoform alpha (Homo sapiens) (P48729 2-337 limits assumed): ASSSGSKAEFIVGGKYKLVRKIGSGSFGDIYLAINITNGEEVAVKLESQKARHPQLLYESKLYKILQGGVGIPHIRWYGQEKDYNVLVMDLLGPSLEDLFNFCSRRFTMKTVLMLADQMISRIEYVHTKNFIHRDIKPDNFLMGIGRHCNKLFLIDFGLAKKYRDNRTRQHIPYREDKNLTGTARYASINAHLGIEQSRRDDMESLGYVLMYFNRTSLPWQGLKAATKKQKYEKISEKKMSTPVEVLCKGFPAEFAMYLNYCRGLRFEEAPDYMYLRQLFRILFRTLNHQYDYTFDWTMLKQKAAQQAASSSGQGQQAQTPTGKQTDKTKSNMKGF
For assay [7] the target is unchanged. To be noted: at 1 µM.
The target in assay [8] is Casein kinase I isoform gamma-1 (Homo sapiens) (UniProt Q9HCP0). The note with it: at 0.1 µM.
Sequence of Casein kinase I isoform gamma-1 (Homo sapiens) (Q9HCP0 whole entry, looked up, canonical isoform): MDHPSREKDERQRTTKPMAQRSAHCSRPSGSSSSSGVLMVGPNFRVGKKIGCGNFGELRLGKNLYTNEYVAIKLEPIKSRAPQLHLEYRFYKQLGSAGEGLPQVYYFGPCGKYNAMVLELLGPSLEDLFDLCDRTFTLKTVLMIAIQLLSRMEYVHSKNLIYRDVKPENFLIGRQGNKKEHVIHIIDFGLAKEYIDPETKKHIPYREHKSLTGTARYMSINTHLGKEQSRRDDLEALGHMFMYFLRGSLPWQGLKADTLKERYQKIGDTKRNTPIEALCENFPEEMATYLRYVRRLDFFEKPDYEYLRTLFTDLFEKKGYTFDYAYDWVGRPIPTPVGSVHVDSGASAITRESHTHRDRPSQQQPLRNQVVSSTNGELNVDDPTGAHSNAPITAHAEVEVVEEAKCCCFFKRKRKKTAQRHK
Assay [9] shares this target. To be noted: at 1 µM.
Assay [10] deals with Casein kinase I isoform gamma-2 (Homo sapiens) (UniProt P78368). To be noted: at 0.1 µM.
Sequence of Casein kinase I isoform gamma-2 (Homo sapiens) (P78368 whole entry, looked up, canonical isoform): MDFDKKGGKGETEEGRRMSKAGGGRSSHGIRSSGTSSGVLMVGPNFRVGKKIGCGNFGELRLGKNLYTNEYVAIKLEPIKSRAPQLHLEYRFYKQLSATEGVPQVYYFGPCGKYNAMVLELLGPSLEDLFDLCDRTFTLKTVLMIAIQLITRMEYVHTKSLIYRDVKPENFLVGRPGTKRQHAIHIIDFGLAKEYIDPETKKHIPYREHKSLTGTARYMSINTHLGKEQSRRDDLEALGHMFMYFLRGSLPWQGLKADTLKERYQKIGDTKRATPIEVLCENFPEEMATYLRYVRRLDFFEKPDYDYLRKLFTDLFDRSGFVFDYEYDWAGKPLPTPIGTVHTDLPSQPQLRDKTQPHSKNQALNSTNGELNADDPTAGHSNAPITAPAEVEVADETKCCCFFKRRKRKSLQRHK
Assay [11] shares this target. To be noted: at 1 µM.
Assay [12] has as its target Casein kinase I isoform gamma-3 (Homo sapiens) (UniProt Q9Y6M4). The note with it: at 0.1 µM.
For assay [13] the target is unchanged. The note with it: at 1 µM.
The target of assay [14] is Cyclin-dependent kinase 1 (Homo sapiens) (UniProt P06493). To be noted: at 0.1 µM.
Sequence of Cyclin-dependent kinase 1 (Homo sapiens) (P06493 whole entry, looked up): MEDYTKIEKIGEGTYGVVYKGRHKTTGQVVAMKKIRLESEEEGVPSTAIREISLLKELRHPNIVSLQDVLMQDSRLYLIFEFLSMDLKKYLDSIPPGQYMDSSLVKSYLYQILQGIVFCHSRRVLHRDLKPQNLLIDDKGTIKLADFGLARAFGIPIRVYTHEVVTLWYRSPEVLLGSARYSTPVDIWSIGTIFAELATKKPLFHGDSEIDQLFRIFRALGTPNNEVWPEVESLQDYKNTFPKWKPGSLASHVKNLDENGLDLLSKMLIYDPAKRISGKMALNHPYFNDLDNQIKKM
Assay [15] shares this target. The note with it: at 1 µM.
Assay [16] concerns the target Cyclin-dependent kinase 2 (Homo sapiens) (UniProt P24941). The note with it: at 0.1 µM.
Assay [17] has the same target. To be noted: at 1 µM.
The target is the same in assay [18]. The note with it: at 0.1 µM. This is another data set of the same source.
Assay [19] has the same target. The note with it: at 1 µM. The source holds these as a separate data set.
The target of assay [20] is CDK3/Cyclin E (Homo sapiens) (UniProt P24864+Q00526). The note with it: at 0.1 µM.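 Further: reported percentages are mean inhibition values.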
Sequence of CDK3/Cyclin E (Homo sapiens) (P24864 whole entry, looked up): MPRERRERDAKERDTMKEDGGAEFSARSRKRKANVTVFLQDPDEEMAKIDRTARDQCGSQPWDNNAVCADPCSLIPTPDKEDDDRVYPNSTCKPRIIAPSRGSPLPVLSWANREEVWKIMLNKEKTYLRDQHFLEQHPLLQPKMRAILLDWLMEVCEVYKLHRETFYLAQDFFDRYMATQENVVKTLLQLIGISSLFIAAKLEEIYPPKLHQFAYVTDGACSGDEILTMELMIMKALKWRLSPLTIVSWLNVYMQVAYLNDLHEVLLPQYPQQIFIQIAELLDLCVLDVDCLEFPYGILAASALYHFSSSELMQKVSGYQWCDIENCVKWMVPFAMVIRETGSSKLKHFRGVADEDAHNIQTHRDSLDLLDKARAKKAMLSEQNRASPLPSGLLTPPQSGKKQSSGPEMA
Sequence of CDK3/Cyclin E (Homo sapiens) (Q00526 whole entry, looked up): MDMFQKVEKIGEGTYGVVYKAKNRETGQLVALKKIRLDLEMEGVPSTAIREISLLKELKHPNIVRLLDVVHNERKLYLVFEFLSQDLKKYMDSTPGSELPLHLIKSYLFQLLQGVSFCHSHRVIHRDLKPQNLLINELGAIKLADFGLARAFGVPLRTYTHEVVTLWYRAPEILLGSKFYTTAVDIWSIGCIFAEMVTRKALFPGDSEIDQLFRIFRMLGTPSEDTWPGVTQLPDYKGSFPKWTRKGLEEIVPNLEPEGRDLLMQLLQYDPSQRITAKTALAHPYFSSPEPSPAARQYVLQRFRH

Sequence of Casein kinase I isoform gamma-3 (Homo sapiens) (Q9Y6M4 whole entry, looked up, canonical isoform): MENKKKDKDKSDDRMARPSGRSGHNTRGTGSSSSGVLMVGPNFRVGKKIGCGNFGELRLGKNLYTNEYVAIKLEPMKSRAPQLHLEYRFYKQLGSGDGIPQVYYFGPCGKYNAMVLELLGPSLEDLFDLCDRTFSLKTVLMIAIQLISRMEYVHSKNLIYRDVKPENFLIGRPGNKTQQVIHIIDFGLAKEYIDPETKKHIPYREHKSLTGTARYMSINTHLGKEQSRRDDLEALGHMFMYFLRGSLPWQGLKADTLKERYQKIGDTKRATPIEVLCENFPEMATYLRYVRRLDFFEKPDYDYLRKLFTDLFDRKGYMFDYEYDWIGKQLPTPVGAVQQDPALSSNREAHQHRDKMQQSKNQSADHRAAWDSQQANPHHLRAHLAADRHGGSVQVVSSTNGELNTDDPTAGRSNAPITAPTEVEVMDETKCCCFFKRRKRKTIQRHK

In general, inhibition refers to the relative decrease from the control value, in per cent. For `COc1cc(/C=N/Nc2ncnc3c2cnn3C(C)C)ccc1O`, the inhibition in assay [1] was 6.12%; in assay [2] it was 1.68%; in assay [3], 1.76%; in assay [4], 0.77%; in [5], 1.4%; in assay [6], -0.04%. For the same molecule, the inhibition in assay [7] worked out at 0.99%; in assay [8] it was 1.74%; in assay [9], 3.2%; in assay [10] it was 1.49%; in assay [11], 0.8%; in assay [12] it was 1.47%. For the same molecule, the inhibition in [13] came out at 2.79%; in assay [14], 11.8%; in assay [15], 47.9%; in [16], 7.48%; in [17] it was 46.5%; in assay [18] it was 6.02%. In addition, the values for the inhibition in [19] and in assay [20] were 32.4% and 6.53%, respectively.
`NS(=O)(=O)c1cccc(Nc2cc(-c3ccc(F)cc3)n[nH]2)c1`: the inhibition in assay [1] is 15.2%; in [2] it was 4.49%; in [3], 6.59%; in assay [4], 3.05%; in [5] it was 2.38%; in assay [6] it was -3.61%. Moreover, the inhibition in [7] came to 3.36%; in assay [8], 2.11%; in [9] it was 3.54%; in assay [10], 1.72%; in [11] it was 4.87%; in assay [12] it was 1.83%. Also, the inhibition in assay [13] is 4.57%; in assay [14], 0.79%; in assay [15] it was 9.28%; in [16], 2.32%; in [17], 11.1%; in assay [18] it was 7.11%. Moreover, the inhibition in [19] amounted to 28.4%; in assay [20] it was 10.6%.
Regarding `CN(C)c1cc2c(Nc3ccc4c(cnn4Cc4ccccc4)c3)ncnc2cn1`, the inhibition is 3.14% in [1]; 3.54% in assay [2]; -2.44% in assay [3]; 1.31% in assay [4]; -1.33% in [5]; 0.64% in assay [6]. Also, the inhibition stood at 4.63% in assay [7]; 2.47% in assay [8]; 3.24% in assay [9]; 2.05% in assay [10]; 2.69% in [11]; 1.93% in [12]. Besides, the inhibition in assay [13] stood at 2.19%; in assay [14], 0.49%; in assay [15] it was 1.95%; in assay [16] it was 1.76%; in assay [17], 4.21%; in assay [18], 2.18%. For the same molecule, the inhibition is 3.51% in assay [19] and 0.35% in [20].
With `Cc1nc(-c2ccccc2)n2nc(NCCCN3CCOCC3)ncc12`, the inhibition in assay [1] was found to be 6.52%; in assay [2], 0.26%; in [3], 3.44%; in assay [4] it was 0.32%; in assay [5], 0.77%; in [6], 1.74%. Further, the inhibition in assay [7] amounted to 8.04%; in assay [8], 2.06%; in assay [9] it was 2.66%; in assay [10] it was 2.09%; in assay [11] it was 2.19%; in [12], 1.6%. Further, the inhibition came to 1.78% in assay [13]; 1.76% in [14]; 2.4% in assay [15]; 2.24% in assay [16]; 2.48% in assay [17]; 2.24% in assay [18]. The results for the inhibition in assay [19] and in assay [20] were 4.68% and -1.66%, respectively.
With `Cc1ccc(C(=O)NC2CC2)cc1-c1ccc2[nH]ncc2c1`, the inhibition in [1] was -1.07%; in [2] it was -1.33%; in assay [3] it was -2.04%; in assay [4], -2.24%; in assay [5] it was -1.65%; in assay [6], -6.12%. The inhibition in assay [7] was -2.96%; in [8], -3.43%; in [9], -2.76%; in assay [10] it was -2.87%; in [11], -3.39%; in assay [12], -2.17%. The inhibition was -1.12% in [13]; 0.88% in assay [14]; 2.1% in assay [15]; 0.12% in [16]; 4.69% in [17]; -1.68% in [18]. Moreover, the results for the inhibition in assay [19] and in [20] were 0.18% and -2.07%, respectively.
Turning to `Cc1ccc2c(-c3ccnc(Nc4ccc5c(c4)OCCO5)n3)c(-c3ccc(C(F)(F)F)cc3)nn2n1`, the inhibition in assay [1] amounted to 4.69%; in assay [2] it was 1.7%; in assay [3], 2.26%; in assay [4], 0.67%; in assay [5], 0.47%; in assay [6], 0.54%. Besides, the inhibition in [7] is -3.1%; in assay [8] it was 1.24%; in [9], 1.97%; in [10], 0.1%; in assay [11] it was 1.66%; in assay [12], 1.42%. In addition, the inhibition is 1.29% in [13]; 1.21% in [14]; 2.01% in [15]; -0.16% in [16]; 2.09% in assay [17]; 0.31% in assay [18]. The inhibition in assay [19] was 1.68%; in assay [20] it was -0.58%.
In the case of `NS(=O)(=O)c1ccc(-c2cc3ccncc3cc2OCc2ccccc2)cc1`, the inhibition in [1] stood at 2.74%; in assay [2] it was 3.43%; in assay [3] it was 3.97%; in [4], 2.95%; in [5], 2.52%; in assay [6], 4.76%. The inhibition in [7] came to 3.35%; in [8], 2.57%; in assay [9], 3.44%; in assay [10], 1.61%; in assay [11] it was 3.43%; in assay [12], 1.53%. For the same molecule, the inhibition in assay [13] is 4.76%; in [14], -0.03%; in assay [15] it was 0.11%; in [16], 1.51%; in assay [17], 2.11%; in assay [18] it was 1.41%. The inhibition in [19] was determined as 1.57%; in [20] it was 4.12%.
